This passage reports PBM binding z-score results from the supplement of paper PMC6555819.

The test system of the first experiment is PPARg:RXRa 270nM:90nM, anti-RXR (NR concentration 270 nM, RXRa partner concentration 90 nM). In words: PBM binding z-score (relative to random genomic background probes); higher = stronger binding; sequences stand for … in GC…GCGATTGACAGCGTAGAATGAAGG
In short, it runs like this:
(§1)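 Random background probes are the reference for binding z-scores. These scores derive from regression-normalized fluorescence on custom Agilent 4×180K protein-binding microarrays incubated 1 h with ligand-free nuclear receptor dimers. Binding was detected with antibodies against each partner (one per run).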
CCTAGTGGGCCATTCAGAGGTCATTGATCATATG: the PBM binding z-score was determined as 3.11.
The same measure, in the same setting: the value for TAGCCTAGGTCATGGTCCAGTATACCACGCGAAC was 3.12; that for CAAACTAGGTCAAAGGTCTAAGTCGAGCCAACCA was 10.
In turn, CCTACTGGGCCATCAGGTCATAGATATCAACGTT had a PBM binding z-score of 3.9.
TCTATTAGTTGGTTAGGGCAACCGAAACAGCGGA: the PBM binding z-score was found to be 1.55.
CGTCCAAGGTTAGCAGGTCAGTGAAAGCGACGTG returned a PBM binding z-score of 2.08.
For GGTGCTAGGTCAGGTTGGTCAGCTAACGGGTACG, the PBM binding z-score worked out at 1.8.
TTACCAAGGTGGGCTGAGGTCGTTGATCCAACTC yielded a PBM binding z-score of 0.212.
On the same count and under the same terms, in the case of CAAACTAGGTCAAAGGTCATAGTCGAGCCAACCA it was 11.2; in that of GCTGTTAGTTGAAAGGGCAACCGAATGATTCTCG, 2.9.
In turn, CGAACTAGGTCAGCCAGGACAGTGAATACATTGA came in with a PBM binding z-score of 5.28.
In turn, CCTACTGGGCCATCAGGTCATGGATATCAACGTT registered a PBM binding z-score of 4.15.
Turning to GGAACGAGGGCATTCGAGTTGATGGCATGGCGAT, the PBM binding z-score turned out to be 0.324.
Consider TAGCCTTGGTCAGATCGGGCCAGTATACGCTATA, for which the PBM binding z-score was -0.29.
The same measure, in the same setting: in the case of AGAATGAGGTTAAGATCAGGGACACAGAATACAT it was 2.39; in that of AGTCAAAGTTCACTAGGTGACGTAAGATTCAGCT, 7.04.
GCTGCTAGGTCAACTGATGGTCAGTTAAAGCTCG: the PBM binding z-score stood at 3.25.
On the same count and under the same terms, in the case of GGCACGAGGGCATTCGAGTTGATAGCATGGCGAT it was 0.216.
ACTCGGAGGACAAAGGTCAGAGCAACGCCAGTGA: the PBM binding z-score is 7.16.
The sequence ACTCGGAGAACAAAGGTCAGAGCTACGCCAGTGA registered a PBM binding z-score of 5.81.
TAGCCTAGGTCATGGGCCCGTATACCACGCGAAC yielded a PBM binding z-score of 3.32.
In the case of ATATGTAGATTAAGGGTCATTCAGGTTGGTTCGC, the PBM binding z-score was 6.77.
The same measure, in the same setting: the value for CGTCAAAGTTCAACCAAGGTAACGTAAAGCACGC was 5.53; that for GATACAGGGTCAGTTAGAGGCCAGAGTATGGAAA was 2.27; that for ACATGTAGGTTAGCTGGGGTCATTCAGACTAGGC was 4.58.
The same measure, in the same setting: in the case of TCTATTAGTTGATTAGGGCAAACGAAACAGCGGA it was 1.62; in that of AGTCAAAGTTCAGGACGAGGTAACCTAAAGCACG, 4.79.
On the same count and under the same terms, in the case of CGTCCAAGGTCAGGGAGGTCAGTGAATGCCGAGT it was 4.63; in that of GCGACTGGGGCATCAGCAGGTTAACATAACTTAA, 1.16; in that of CCTACTGGGCCAAGGTCATTGATCAGTCAAAGCA, 4.44.
Turning to TAGCCTAGGTCATGCGGGCCAGTCTAGTGTCGGC, the PBM binding z-score was found to be 2.23.
ATCGAAAGGTCGAAGGTGAGTTTACCCACCCGAA registered a PBM binding z-score of 4.6.
In turn, GCAGACAGGTGAAACGTAGGTAACTCAGGGTGGC came in with a PBM binding z-score of 0.526.
Same read-out and setting: the value for TCATACAGGTGAAGGTAACTCAGGTACGCAGTCG was 2.39; that for TAGCCTAGGTCATTCAGGGGCCAATATAGAAAGC was 2.82.
Take CCTCACGGGTCAAGGTTATAGCACGGGTGGTACG: the PBM binding z-score turned out to be 3.67.
TCGAGTGGGTTAGTCGGGGCATTCAGCCAACATA returned a PBM binding z-score of 0.869.
The same measure, in the same setting: in the case of CAAACTAGGCCAAAGGTCAAAGTCGAGCCAACCA it was 10.6.
Take CAAACTAGGGCACCGGAAGGTCAAAGTCCGCATG: the PBM binding z-score was determined as 6.02.
Sequence CTCGAAATGTCGGTTGAGGTGAGTATACGGATAA showed a PBM binding z-score of 0.218.

In a further experiment the test system is PPARg:RXRa 30nM:10nM, anti-RXR (NR concentration 30 nM, RXRa partner concentration 10 nM). Described as above. In short, it runs like this: as §1
The sequence CCTAGTGGGCCATTCAGAGGTCATTGATCATATG displayed a PBM binding z-score of 0.966.
TAGCCTAGGTCATGGTCCAGTATACCACGCGAAC: the PBM binding z-score worked out at 0.835.
For CAAACTAGGTCAAAGGTCTAAGTCGAGCCAACCA, the PBM binding z-score is 9.99.
On to CCTACTGGGCCATCAGGTCATAGATATCAACGTT, for which the PBM binding z-score turned out to be 1.86.
The same measure, in the same setting: in the case of TCTATTAGTTGGTTAGGGCAACCGAAACAGCGGA it was 3.59; in that of CGTCCAAGGTTAGCAGGTCAGTGAAAGCGACGTG, -0.171; in that of GGTGCTAGGTCAGGTTGGTCAGCTAACGGGTACG, 0.315.
On to TTACCAAGGTGGGCTGAGGTCGTTGATCCAACTC, for which the PBM binding z-score was -0.219.
With CAAACTAGGTCAAAGGTCATAGTCGAGCCAACCA, the PBM binding z-score came out at 12.9.
On to GCTGTTAGTTGAAAGGGCAACCGAATGATTCTCG, for which the PBM binding z-score worked out at 0.9.
For the sequence CGAACTAGGTCAGCCAGGACAGTGAATACATTGA, the PBM binding z-score was 2.28.
On the same count and under the same terms, in the case of CCTACTGGGCCATCAGGTCATGGATATCAACGTT it was 1.85; in that of GGAACGAGGGCATTCGAGTTGATGGCATGGCGAT, -0.665.
TAGCCTTGGTCAGATCGGGCCAGTATACGCTATA returned a PBM binding z-score of -0.644.
In turn, AGAATGAGGTTAAGATCAGGGACACAGAATACAT returned a PBM binding z-score of 0.988.
For AGTCAAAGTTCACTAGGTGACGTAAGATTCAGCT, the PBM binding z-score worked out at 3.81.
GCTGCTAGGTCAACTGATGGTCAGTTAAAGCTCG had a PBM binding z-score of 0.658.
GGCACGAGGGCATTCGAGTTGATAGCATGGCGAT returned a PBM binding z-score of -0.477.
Still for that read-out and setting: in the case of ACTCGGAGGACAAAGGTCAGAGCAACGCCAGTGA it was 6.17; in that of ACTCGGAGAACAAAGGTCAGAGCTACGCCAGTGA, 4.63; in that of TAGCCTAGGTCATGGGCCCGTATACCACGCGAAC, 0.723.
ATATGTAGATTAAGGGTCATTCAGGTTGGTTCGC: the PBM binding z-score came to 6.28.
CGTCAAAGTTCAACCAAGGTAACGTAAAGCACGC had a PBM binding z-score of 2.39.
In turn, GATACAGGGTCAGTTAGAGGCCAGAGTATGGAAA came in with a PBM binding z-score of 0.448.
The sequence ACATGTAGGTTAGCTGGGGTCATTCAGACTAGGC had a PBM binding z-score of 1.87.
TCTATTAGTTGATTAGGGCAAACGAAACAGCGGA registered a PBM binding z-score of 3.24.
The sequence AGTCAAAGTTCAGGACGAGGTAACCTAAAGCACG returned a PBM binding z-score of 2.04.
Turning to CGTCCAAGGTCAGGGAGGTCAGTGAATGCCGAGT, the PBM binding z-score turned out to be 0.9.
For GCGACTGGGGCATCAGCAGGTTAACATAACTTAA, the PBM binding z-score was 0.116.
The same measure, in the same setting: in the case of CCTACTGGGCCAAGGTCATTGATCAGTCAAAGCA it was 1.5; in that of TAGCCTAGGTCATGCGGGCCAGTCTAGTGTCGGC, -0.051.
The sequence ATCGAAAGGTCGAAGGTGAGTTTACCCACCCGAA returned a PBM binding z-score of 2.08.
The same measure, in the same setting: in the case of GCAGACAGGTGAAACGTAGGTAACTCAGGGTGGC it was -0.444; in that of TCATACAGGTGAAGGTAACTCAGGTACGCAGTCG, 3.72; in that of TAGCCTAGGTCATTCAGGGGCCAATATAGAAAGC, 0.793.
Same read-out and setting: the value for CCTCACGGGTCAAGGTTATAGCACGGGTGGTACG was 0.731; that for TCGAGTGGGTTAGTCGGGGCATTCAGCCAACATA was 0.979.
CAAACTAGGCCAAAGGTCAAAGTCGAGCCAACCA registered a PBM binding z-score of 11.
The sequence CAAACTAGGGCACCGGAAGGTCAAAGTCCGCATG registered a PBM binding z-score of 2.51.
Still for that read-out and setting: the value for CTCGAAATGTCGGTTGAGGTGAGTATACGGATAA was 0.0305.
